Bioassay records (PubChem BioAssay)
Only some compounds are listed: those with a hit (about 19% of all), similar ones and a draw of the others.
IL-1B inflam inh = inflammasome signaling inhibition, IL-1 beta readout; THP-1 LPS/ATP IL-1B secretion, AlphaLISA, 16 h; stronger effect = lower value; AID 743279; 360,000 compounds, 4.7% hits; activity change, % at 57.5 µM; in the data active = activity change below about -50%; inconclusive = mostly about -30% to -49%
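Secreted IL-1B measured by AlphaLISA bead assay after 16 h compound exposure of THP-1 cells; compounds (final up to 57.5 uM) added 1 h before LPS (250 ng/mL) and ATP (1.25 mM) stimulation; lower signal means less secretion.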
TDP1 cell noCPT = qHTS for Inhibitors of human tyrosyl-DNA phosphodiesterase 1 (TDP1): qHTS in cells in absence of CPT; DT40 Tdp1-/- hTDP1 cells, no CPT, ATP luminescence, 48 h; Potency, µM (doses to about 46.2 µM), for inactives: at the top dose activity change, negative = growth inhibition, usual class: inhibitors; 420,000 compounds, 15% hits; note: potency is the fitted concentration of half-maximal effect; nearly all actives have a fitted effect of over 55% in size
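Growth of hTDP1-complemented DT40 Tdp1-knockout cells is measured by ATP luminescence after at least 48 hr compound exposure at 37 °C, with DMSO substituting for the 20 nM CPT used in the parallel screen.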
uPA surface inh = blocks generation of uPA at the cell surface | cell surface uPA generation assay, qHTS | Potency, µM (series often up to 38.3 µM), without a hit: at the highest dose activity change, negative = inhibition, actives largely listed as inhibitors | 330,000 compounds, 0.31% hits | AID 540303; active = well fitted inhibition curve with a large enough effect; inconclusive = small, poorly fitted or top-dose-only effect; inactive = no such curve, though single readings can be large or run the other way; tested in mouse RAW 264.7 cells; note: potency is the fitted concentration of half-maximal effect; nearly all actives have a fitted effect of over 55% in size
HT1080 IDH1KD tx = toxicity to HT-1080 IDH1 knockdown cells (counter line); Potency, µM (doses to about 46.1 µM), for the others: at the highest dose activity, negative = toxicity, usual class: cytotoxic; 360,000 compounds, 2% hits; HT-1080 IDH1 knockdown viability, ATP luminescence, 48 h;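 note: potency is the fitted concentration of half-maximal effect; 0% = DMSO wells and -100% = cell-free medium wells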
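Luminescent ATP read-out (CellTiter-Glo, 10 min at room temperature) after 48 h compound exposure at 37 °C gave viability of IDH1-knockdown HT-1080 cells. Activity was normalised to DMSO and cell-free wells, then fitted as concentration-response curves.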
HT1080NT lethal = kills 2HG-producing HT-1080-NT fibrosarcoma cells; Potency, µM (doses to about 46.1 µM), without a hit: top-dose activity, negative = less viability, most hits filed as cytotoxic; 360,000 compounds, 1.6% hits; HT-1080-NT fibrosarcoma viability, CellTiter-Glo ATP luminescence, 48 h;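 note: NT is the 2HG producing partner of a matched IDH1 knockdown line; potency is the fitted concentration of half-maximal effect; 0% = DMSO-treated cells and -100% = media-only wells without cells; nearly all actives have a fitted effect of over 55% in size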
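Viability of the 2HG-overproducing fibrosarcoma line after 48 hours of compound exposure at 37 degrees C was determined by luminescence with CellTiter-Glo, and concentration-effect curves were then fitted and categorized.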
TDP1 cell CPT = growth inhibition of DT40 Tdp1-/-;hTDP1 cells with camptothecin (screen for TDP1 inhibitors); chicken DT40 Tdp1-/-;hTDP1 cells + 20 nM CPT, ATP luminescence, 48 h; Potency, µM (doses to about 46.2 µM), for inactives: at the highest dose activity change, negative = growth inhibition, hits mostly inhibitors; 420,000 compounds, 12% hits; note: potency is the fitted concentration of half-maximal effect; nearly all actives have a fitted effect of over 55% in size
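Chicken DT40 Tdp1-/- cells stably complemented with human TDP1 were seeded at 400 cells/well in medium containing 20 nM camptothecin, exposed to pin-transferred compounds, and grown at 37 °C for at least 48 hr. Viability was read as ATP luminescence.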
* hit, by the source's call; ? = inconclusive; / = no result shown; [ ] = remark or other dose. Unless noted, calls come from the whole dose curve; as a rule, active = well fitted curve in the direction sought with a large enough effect; inconclusive = small, poorly fitted or top-dose-only effect, or another doubt; inactive = no such curve, though single readings can be large; an effect the other way counts as inactive or inconclusive. Unless noted, % is set by controls: 0 for no effect and ±100 for the full control effect.

SMILES | IL-1B inflam inh | TDP1 cell noCPT | uPA surface inh | HT1080 IDH1KD tx | HT1080NT lethal | TDP1 cell CPT
O=C(O)Cc1cc2ccccc2nc1C(=O)O | / | -9% | / | / | / | -10%
COc1ccc(-c2nnc(SCc3nnc(-c4ccc(Cl)cc4)o3)n2-c2ccccc2)cc1 | -28 | 16µM* | -2% | -23% | -12% | 16µM*
NS(=O)(=O)c1cccc(NS(=O)(=O)c2ccc(/C=C/C(=O)O)cc2)c1 | 11 | -4% | 2% | 10% | -2% | 5%
CC(=O)OCC(=O)[C@@]1(O)CC[C@H]2[C@@H]3CCC4=CC(=O)CC[C@]4(C)C3=CC[C@@]21C | / | -23% | / | / | / | 3%
CC(C)n1c(-c2ccc(C(C)(C)C)cc2)n[nH]c1=S | -17 | ? | / | -23% | -26% | 11µM*
CCCCCSc1nc2c(cnn2-c2ccc(F)cc2)c(=O)[nH]1 | 25 | 23µM* | 4% | 11% | 27% | ?
CN(C)CC1CC/C(=C\c2ccc(O)cc2)C1=O (stereo not drawn) | -113* | 1.3µM* | -10% | 5.2µM* | ? | 0.58µM*
COC(=O)C[C@@H]1CC[C@H](NC(=O)c2cnccn2)[C@@H](CO)O1 | 15 | 2% | / | 30% | 26% | 4%
CC1(C)Oc2ccc(C#N)cc2[C@@H](OC2=CC(=O)CC2)[C@@H]1O | / | 2%[92.5 µM] | / | / | / | -10%[92.5 µM]
Cc1nn(-c2ccccc2)c(OC(=O)c2ccccc2F)c1S(=O)(=O)c1ccccc1 | / | -6% | / | / | / | 0%
CCCn1cc(CN2CCCC(CNC(=O)c3ccc(F)cc3)C2)c(C)n1 (stereo not drawn) | 8 | 10% | 0% | 2% | 4% | -3%
COc1ccc(CN(C(=O)c2oc3ccccc3c2C)C2CCS(=O)(=O)C2)cc1 (stereo not drawn) | -12 | ? | -3% | -2% | -7% | -1%
Cc1cc(C)cc(-n2c(C)c3c(C)nnc(C)c3c2C)c1 | -2 | 7.3µM* | -9% | -8% | 1% | 8.2µM*
COc1ccc(N2CCN(C(=O)CSc3nc4[nH]ncc4c(=O)n3-c3cccc4ccccc34)CC2)cc1 | -51* | 7.3µM* | / | -13% | -23% | 6.5µM*
O=C(/C=C/c1c(Cl)cccc1Cl)Nc1ccncc1 | -60* | 21µM* | -3% | -1% | 13% | ?
O=C(c1cccc(S(=O)(=O)N2CCc3ccccc32)c1)N1CCN(c2ccccc2)CC1 | ? | 29µM* | 4% | ? | 13µM* | ?
Cc1cc([N+](=O)[O-])nn1Cc1ccc(C(=O)N/N=C/c2ccc(F)cc2)cc1 | / | -19% | -8% | -7% | -4% | 3%
O=C1C(=Cc2ccco2)CCC1=Cc1ccco1 | -51* | 16µM* | -4% | 3% | 1% | 23µM*
Cc1ccc2cc3cc(C(=O)N4CCN(c5ccc(Cl)cc5)CC4)oc3nc2c1 | / | 8% | / | / | / | 9%
CN(Cc1ccccc1)c1ccc(/C=C/c2sc3ccccc3[n+]2C)cc1 | / | 0.11µM* | / | / | / | 0.089µM*
COC(=O)C(NC(=O)c1ccccc1C)(Nc1ncc(S(=O)(=O)c2ccc([N+](=O)[O-])cc2)s1)C(F)(F)F (stereo not drawn) | -23 | ? | 0% | ? | ? | ?
Cc1cccc(-n2c(O)c(C=NC3CCS(=O)(=O)C3)c3ccccc3c2=O)c1 (stereo not drawn) | 13 | ? | -9% | -1% | -3% | 13µM*
COc1cccc(CC(=O)OCC(=O)Nc2c(C)nn(-c3ccccc3)c2C)c1 | 4 | -17% | 1% | 15% | 27% | ?
O=C1C(Cc2ccccc2)Nc2ncnc(N3CCCCC3)c2N1Cc1ccc(Cl)cc1 (stereo not drawn) | -19 | 16µM* | -12% | -13% | -14% | ?
COc1ccc(-c2nn3c(-c4cc(-c5ccccc5)n[nH]4)nnc3s2)cc1OC | / | 4.5µM* | / | / | / | 2.8µM*
SMILES | IL-1B inflam inh | TDP1 cell noCPT | uPA surface inh | HT1080 IDH1KD tx | HT1080NT lethal | TDP1 cell CPT
CC(C)NC(=O)c1ccc2c(c1)N(Cc1ccccc1)C(=O)C(C)(C)O2 | -52* | -21% | 4% | 10% | 1% | -10%
N#Cc1nc(COc2ccc(F)cc2)oc1NCCCn1ccnc1 | 6 | ? | -1% | -14% | -3% | -25%
Cc1nnc(C)c2c(C)n(-c3ccc4ncccc4c3)c(C)c12 | 7 | ? | 0% | 4% | -1% | 12µM*
COc1ccccc1-c1sc2cc3c(cc2c1-c1ccc2c(c1)OCO2)OCO3 | 4 | ? | -2% | -1% | -1% | ?
O=C(N/N=C/c1cccnc1)/C(=C\c1cccs1)NC(=O)c1ccccc1 | 0 | -20% | -3% | -1% | 6% | -3%
Cc1ccc(Nc2nc(C)cc(C)c2C#N)c(C)c1 | 34 | -6% | / | 2% | -1% | ?
COc1ccc(NC(=O)CN(C)C(=O)c2oc3c(ccc4ccccc43)c2C)cc1 | 19 | ? | -16% | -26% | -6% | -27%
COc1ccc(/C=N\Nc2ccc([N+](=O)[O-])cc2[N+](=O)[O-])c(C(=O)O)c1OC | -10 | -23% | 2% | 1% | -14% | -28%
CCn1c(=NC(=O)c2cccc(N3C(=O)CCC3=O)c2)sc2c(OC)ccc(OC)c21 | 1 | 18µM* | -3% | 0% | -3% | -25%
CC(Sc1nnc(CC(=O)Nc2ccccc2F)n1C)C(=O)Nc1nccs1 (stereo not drawn) | 14 | -26% | 5% | 7% | 4% | -2%
O=C(Nc1cccc2ccccc12)C12CC3CC(C1)CC(n1cnc([N+](=O)[O-])n1)(C3)C2 | -10 | 26µM* | -10% | -9% | -11% | 23µM*
Cc1ccccc1NC(=O)/C(=C/c1ccco1)c1ccccc1 | -11 | 12µM* | -2% | -2% | 0% | 23µM*
CCOc1ccccc1NC(=O)COC(=O)c1cnc(C)cn1 | 5 | 1% | 6% | 3% | 5% | -1%
Cc1ccccc1C(=O)Nc1cc(C(F)(F)F)ccc1-n1cncn1 | 31 | -6% | -10% | 0% | 5% | 20%
C[C@@H]1CN([C@@H](C)CO)C(=O)CCCn2nncc2CO[C@@H]1CN(C)C(=O)c1ccncc1 | -24 | -24% | / | 0% | -3% | -16%
Cc1ccc(C(=O)CCS(=O)(=O)c2ccc(Br)cc2)cc1 | ? | 5.2µM* | -4% | 3% | 5% | 5.2µM*
COc1ccc(S(=O)(=O)N(C)C)cc1NC(=O)COc1ccc2c(c1)CCC2 | 49 | ? | / | -11% | -9% | -22%
O=S(Cc1ccc(Cl)cc1)CC(O)(c1ccccc1)c1ccccc1 (stereo not drawn) | 14 | 7% | 1% | 11% | 10% | -6%
